Bioassay records deposited in PubChem BioAssay by National Center for Advancing Translational Sciences (NCATS).
Rows were chosen to be rich in hits. Some 19% of all compounds tested hit in one or more screens of this group.
Pf growth 48h = inhibits P. falciparum growth in the first generation, 48 h; hit rate 5.9% among 310,000; P. falciparum luciferase growth in erythrocytes, 48 h; Potency, µM (doses to about 28.7 µM), without a hit: at the highest dose activity change, negative = inhibition, hits mostly inhibitors; AID 504832; note: potency is the fitted concentration of half-maximal effect; % is set by controls: 0 for no effect and ±100 for the full control effect
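Read-out is firefly luciferase luminescence from an integrated reporter in P. falciparum, so falling signal marks reduced parasite growth. Infected erythrocytes were at 2% hematocrit and 0.1% parasitemia (final) in Albumax-supplemented RPMI 1640.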
LASV entry inh = blocks Lassa virus binding to or entry into cells; Lassa virus pseudotype entry inhibition, cell reporter; Potency, µM (top dose mostly 37.9 µM), for inactives: at the highest dose activity change, negative = inhibition, most hits filed as inhibitors; hit rate 1.2% among 300,000; AID 540256; calls by dose curve; tested in HEK293 cells; note: potency is the fitted concentration of half-maximal effect; % is set by controls: 0 for no effect and ±100 for the full control effect; nearly all actives have a fitted effect of over 50% in size
Shiga inhibitor = blocks Shiga toxin action in Vero cells; Vero cells, Shiga toxin protein synthesis inhibition reporter; inhibition, % at 38.7 µM; hit rate 9.2% among 290,000; AID 2315; in the data active = inhibition mostly above about 28%, no sharp cut-off; inactive = mostly below about 43%; note: 0% is about no effect
CHX counter = affects cycloheximide protein synthesis inhibition readout, counter-screen; hit rate 12% among 300,000; cell reporter, cycloheximide protein synthesis inhibition counterscreen; max response, %; in the data active = max response mostly above about 13%, no sharp cut-off; inactive = mostly below about 14%; note: read at 38.3 µM for the half of the compounds with a filed dose; 0% is about no effect
Pf growth 96h = P. falciparum growth inhibition at 96 hour, primary screen for plastid delayed-death inhibitors; hit rate 6.9% among 320,000; AID 504834; Potency, µM (series often up to 28.7 µM), inactives show at the top dose activity change, negative = inhibition, usual class: inhibitors; P. falciparum luciferase reporter growth, 96 h; note: potency is the fitted concentration of half-maximal effect; % is set by controls: 0 for no effect and ±100 for the full control effect
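Infected RBCs, 2% Hct / 0.05% parasitemia final; luciferase-reporter P. falciparum; cpd 96 h, 37 C, 5% CO2; luciferase detection reagent; luminescence.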
Marburg entry inh = blocks Marburg virus binding to or entry into cells; Marburg virus pseudotyped entry inhibition, cell reporter; Potency, µM (series often up to 37.8 µM), without a hit: at the top dose activity change, negative = inhibition, hits mostly inhibitors; AID 540276; hit rate 1.8% among 300,000; calls by dose curve; tested in HEK293 cells; note: potency is the fitted concentration of half-maximal effect; % is set by controls: 0 for no effect and ±100 for the full control effect
The depositor's hits bear a star; ? = inconclusive; . = no result given; ! = a repeat was not active; [ ] = dose if it differs, or a comment. Unless noted, calls come from the whole dose curve; as a rule, active = well fitted inhibition curve with a large enough effect; inconclusive = small, poorly fitted or top-dose-only effect, or another doubt; inactive = no such curve, though single readings can be large or run the other way.

SMILES	Pf growth 48h	LASV entry inh	Shiga inhibitor	CHX counter	Pf growth 96h	Marburg entry inh
CCOC(=O)c1cnc(-n2nc(C)cc2C)nc1NCc1ccc2c(c1)OCO2	4.7µM*	11%	-15	-1	.	-2%
Cc1cc2ccccc2n2c(SCC(=O)N3CCOCC3)nnc12	9%	-12%	24	-4	?	4%
Cc1ccc(-c2noc(CNC(=O)COc3cc(C)c(Br)c(C)c3)n2)cc1	.	5%[46.1 µM]	.	.	.	-1%[46.1 µM]
Cc1ccc(C(NC(=O)C2CCCCC2)c2c(O)ccc3ccccc23)cc1 (stereo not given)	?	?	-3	-2	?	?
COc1ccc(C(=O)Oc2c(Sc3ccc(C)cc3)c(C)nn2C(C)(C)C)cc1OC	.	-6%[46.1 µM]	.	.	.	?
COC(=O)C(CC(=O)c1ccc(Cl)cc1)c1ccc(C(C)C)cc1 (stereo not given)	-19%	?	70*	37*	?	2%
O=C(Nc1nccs1)c1ccc2c(c1)C(=O)N(Cc1cccnc1)C2=O	4%	0%	18	-3	?	1%
O=C(NCc1ccccc1Cl)c1nnc(CS(=O)(=O)c2ccccc2)o1	5.2µM*	.	-3	0	19%	.
CCOC(=O)N1CCN(C(=O)CN(Cc2ccc(Cl)cc2)S(C)(=O)=O)CC1	-6%	-12%	-24	-3	1%	16%
Cc1nc(-c2ccccc2)nc2[nH]c(=O)n(-c3ccccc3)c(=O)c12	39%	26%	54*	31*	.	17%
COC(=O)Nc1nnc(/C=C/c2ccccc2)s1	42%	8%	49*	12	34%	?
Oc1ccc(NCc2ccccc2OCc2ccc(Cl)cc2)cc1	.	-15%[46.1 µM]	.	.	.	?
CC1CCC(C(C)C)C(OCC(O)CNC(C)(C)C)C1 (stereo not given)	?	.	-9	-7	5.2µM*	.
O=C(/C=C/c1cccs1)c1ccc(NC(=O)c2ccccc2F)cc1	48%	8%	40*	25*	18%	?
CCCCc1nnc(SCc2cc(=O)c3cc(F)ccc3[nH]2)n1C	.	1%[46.1 µM]	.	.	.	.
COc1ccc(CCN(C)C(=O)CCc2nnc(-c3ccccc3)o2)cc1OC	0%	?	65*	59*	-26%	?
CCOC(=O)c1sc2cccc(F)c2c1N	-5%	3%	25*	25*	?	16%
O=c1c(C(c2ccc(O)cc2)c2c(O)nc3n(c2=O)CCS3)c(O)nc2n1CCS2	-6%	-9%	20	10	-1%	4%
CC(NC(=O)C1CCCN1C(=O)OCc1ccccc1)c1ccccc1 (stereo not given)	-1%	.	25	-3	?	.
O=C(NC(Cc1ccccc1)c1ccc2c(c1)OCCCO2)c1ccc(F)cc1 (stereo not given)	.	-23%	30	20	9.3µM*	-5%
Cc1nc(N2CCCCC2)sc1C(=O)c1ccc(SCCO)c([N+](=O)[O-])c1	-12%	?	8	17	4%	?
CCCCC(=O)Nc1cc2nn(-c3ccc(OC)cc3)nc2cc1C	.	?	-5	10	58%	20%
CCCc1cc(=O)oc2c(C)c(OCC(=O)NCCCN3CCOCC3)ccc12	-4%	.	-5	-1	?	.
CN(C)CCNC(=O)COc1ccc(C23CC4CC(CC(C4)C2)C3)cc1	-4%[5.75 µM]	?	-9	-2	52%	4µM*
CN(C)S(=O)(=O)c1ccc(Cl)c(C(=O)NNC(=O)Cc2nc3ccccc3n2C)c1	-29%	.	.	.	-3%	.
SMILES	Pf growth 48h	LASV entry inh	Shiga inhibitor	CHX counter	Pf growth 96h	Marburg entry inh
Fc1ccc(NC(=S)Nc2cccnc2)cc1Cl	15µM*	.	2	-1	?	.
CC(C)c1ccc(-c2csc3nc[nH]c(=O)c23)cc1	48%	.	.	24*	54%	.
CSc1ncccc1C(=O)OCc1ccc([N+](=O)[O-])cc1	15%	8%[46.1 µM]	30	32	?	2%[46.1 µM]
O=C(c1ccco1)N1CCN(C(=O)c2sccc2-c2ccccc2)CC1	?	-1%	1	-2	?	?
CC[N+](C)(CC)CCOC(=O)C1c2ccccc2Oc2ccccc21	10µM*!	.	.	.	10µM*!	.
CC(C)c1nnc(NC(=O)c2cccnc2)s1	105%	?	29	31*	41%	27%
CC1CCc2nc(NCCO)nc(C(F)(F)F)c2C1 (stereo not given)	26%	-2%	-12	-2	10%	-5%
COc1ccc(CN2CCc3ccc(NC(=O)CCc4ccccc4OC)cc3C2)c(O)c1	2.1µM*	?	2	8	-17%	?
O=C(NCCc1cccs1)c1ccc(Cl)c(Cl)c1	61%	23%	72*	44*	51%	?
CCCCN(Cc1ccco1)C(=O)C1CCCN(c2ncnc3c2nc2n3CCCCC2)C1 (stereo not given)	9.3µM*	?	25	3	15%	?
C=Cc1c(C)c2cc3nc(cc4[nH]c(cc5nc(cc1[nH]2)C(C)=C5CCC(=O)O)c(CCC(=O)OC)c4C)[C@@]1(C)C3=CC=C(C(=O)OC)[C@H]1C(=O)OC (tested in a mixture with another compound)	3.8µM*	.	.	.	3.4µM*	.
COc1ccc2nc(NC(=O)CCn3cccc3)sc2c1	55%	?	13	16*	20%	?
CCOc1ccccc1NC(=O)CCS(=O)(=O)c1cccc2nonc12	-4%	?	-17	-2	?	1%
O=C(c1cc(COc2ccc(F)cc2Cl)on1)N1CCc2sccc2C1	-12%	.	43*	26*	44%	.
Cn1nc(C(=O)NCCOc2ccccc2)c2ccccc2c1=O	0%	9%	21	12	8%	2%[46.1 µM]
COc1cccc(N2CCN(c3ncccn3)CC2)c1	98%	18%	45*	60*	.	?
Cc1nc(SCC(=O)Nc2ccccc2Cl)c2c(C)c(C)sc2n1	5.2µM*	.	.	.	?	.
CCCCCCn1c(=O)[nH]c2nc3cc(N)c(C)cc3nc2c1=O	-12%	?	-13	3	?	?
C(=N\N1CCN(Cc2cccc3ccccc23)CC1)/c1cccs1	-12%	4%	21	-2	29%	-18%[46.1 µM]
C=CCCC(=O)Nc1nc(C)c(-c2csc(Nc3cc(OC)ccc3OC)n2)s1	?	.	27	15	13µM*	.
COC(=O)c1c(NC(=O)c2nc3nc(C)cc(C(F)F)n3n2)sc2c1CCC2	?	-3%	-5	-2	5.2µM*	-14%
CCOC(=O)CSc1nc2c(sc(=S)n2-c2ccccc2OC)c(=O)n1-c1ccccc1OC	12µM*	-28%	-8	-1	11%	?
CCCCCCNC(=O)C(=O)NCCc1ccc(Cl)cc1	15%	4%[46.1 µM]	-15	-2	33%	?
CCCCOc1ccc(C2C(C(=O)c3ccc(C)o3)=C(O)C(=O)N2Cc2ccco2)cc1 (stereo not given)	-1%	.	-9	-1	?	.
